Source: PubChem BioAssay
ULK1 inh: inhibitors of human ULK1 kinase; AlphaScreen Atg13 phosphorylation by ULK1, luminescence; inhibition, % at 5.96 µM; O75385; AID 1259251; 1.9% of 30,000 active; in the data active means inhibition above about 43%;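 further: 0% = median of compound wells and 100% = no enzyme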
Target sequence (O75385 whole entry, looked up): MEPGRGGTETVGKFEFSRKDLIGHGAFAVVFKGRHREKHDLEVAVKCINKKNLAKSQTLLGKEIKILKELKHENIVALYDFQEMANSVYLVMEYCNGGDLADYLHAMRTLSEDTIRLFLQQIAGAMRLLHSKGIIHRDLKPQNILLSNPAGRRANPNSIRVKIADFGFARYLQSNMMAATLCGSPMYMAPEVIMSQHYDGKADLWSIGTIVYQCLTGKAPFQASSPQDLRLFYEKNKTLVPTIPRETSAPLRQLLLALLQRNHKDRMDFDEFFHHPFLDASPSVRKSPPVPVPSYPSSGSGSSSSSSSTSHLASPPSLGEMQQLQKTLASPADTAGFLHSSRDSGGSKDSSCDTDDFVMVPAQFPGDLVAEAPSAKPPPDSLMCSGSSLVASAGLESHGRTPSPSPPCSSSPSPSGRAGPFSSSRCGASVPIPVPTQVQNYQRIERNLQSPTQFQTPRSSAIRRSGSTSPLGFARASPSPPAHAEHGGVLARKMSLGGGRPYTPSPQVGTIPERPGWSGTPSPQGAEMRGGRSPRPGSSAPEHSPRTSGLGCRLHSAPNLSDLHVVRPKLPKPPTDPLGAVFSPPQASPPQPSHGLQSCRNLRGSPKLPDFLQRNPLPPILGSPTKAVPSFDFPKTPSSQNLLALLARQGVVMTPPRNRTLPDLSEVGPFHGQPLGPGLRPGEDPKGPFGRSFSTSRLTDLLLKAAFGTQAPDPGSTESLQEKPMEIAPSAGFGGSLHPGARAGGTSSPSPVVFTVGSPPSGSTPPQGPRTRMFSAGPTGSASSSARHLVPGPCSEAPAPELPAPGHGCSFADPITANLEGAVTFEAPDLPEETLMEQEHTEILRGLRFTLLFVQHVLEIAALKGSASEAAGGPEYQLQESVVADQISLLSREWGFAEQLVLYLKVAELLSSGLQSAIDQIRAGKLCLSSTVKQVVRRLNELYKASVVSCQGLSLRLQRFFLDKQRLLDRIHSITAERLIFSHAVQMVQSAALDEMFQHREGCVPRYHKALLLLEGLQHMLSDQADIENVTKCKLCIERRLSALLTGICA
ASK1 inh: human ASK1 kinase inhibition, primary screen; AlphaScreen MKK6 phosphorylation by ASK1, luminescence; inhibition, % at 7.44 µM; 0.99% of 22,000 active; Q99683; in the data active means inhibition above about 35%;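 further: 0% = median of compound wells and 100% = no enzyme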
* hit, by the source's call; · = not tested or not shown; ! = a repeat was not active. A selection: hits, their analogues and other compounds. The true share with any hit is near 2.5%.

SMILES	ULK1 inh	ASK1 inh
C[C@@H](N)C1CCC(C(=O)Nc2ccncc2)CC1 (stereo partly specified)	63.6*	14.6
COc1cc(Nc2cc(C)nc(Nc3ccc(-n4ccnc4)cc3)n2)cc(OC)c1OC	-12.1	8.1
O=C1Cc2cc(Nc3cc(Nc4ccccc4-c4ncccn4)c(C(F)(F)F)cn3)ccc2N1	-34.5	2.6
COc1cc2nc(Oc3ccccc3)nc(Nc3ccc(N4CCOCC4)cc3)c2cc1OC	-14.7	2.2
CNC(=O)c1ccccc1Nc1cc(Nc2ccc3c(c2)CCC(=O)N3C)ncc1C(F)(F)F	89.5*	-12.4
CCNc1nc(Nc2cc(OC)c(OC)c(OC)c2)c2ncn(C(C)C)c2n1	-20.8	8.2
Cc1ncn(-c2ccc(Nc3nccc(-c4ccc(N5CCCC(O)C5)c(C#N)c4)n3)cc2)n1 (stereo unspecified)	79.5*	-7.5
O=C(O)c1cc(O)ccc1O	4.2	·
CCCNc1nc(Nc2ccc(N3CCOCC3)cc2)nc2cc(OC)c(OC)cc12	9.3	30.4
NC(=O)c1ccc(-c2nc3ncnc(Nc4ccccc4)c3[nH]2)cc1	4.4	17.0
OC1CCC(Nc2nc(NCc3cccc(C(F)(F)F)c3)c3ncn(C4CCCCC4)c3n2)CC1 (stereo unspecified)	-2.5	-4.7
CCCNc1cc(C)nc(N2CCCC(C(=O)N(CC)CC)C2)n1 (stereo unspecified)	0.8	-0.7
NCc1c(F)cccc1F	-5.5	·
O=C(NCc1cccc(C(F)(F)F)c1)c1ccnc(Nc2ccccn2)c1	1.4	-2.0
CCCCCCCCCCCCOS(=O)(=O)O	19.3	·
CC(=O)Nc1ccc(Nc2cc(C)nc(Nc3ccc(C(F)(F)F)cc3)n2)cc1	-34.3	28.3
COc1cc(Nc2nc(Nc3ccccc3)c3[nH]cnc3n2)cc(OC)c1OC	65.0*	-9.7
FC(F)(F)c1cc(-c2ccnc(Nc3ccc(N4CCOCC4)nc3)n2)cc(N2CCOCC2)c1	7.5	15.5
O=C(NCc1ccc(Cl)cc1)NCc1nnnn1-c1ccc(F)cc1	-10.8	·
CC(C)(O)c1ccccc1CC[C@@H](SCC1(CC(=O)O)CC1)c1cccc(/C=C/c2ccc3ccc(Cl)cc3n2)c1	43.0*	·
Nn1cnnc1N/N=C/c1ccc(-c2cccc([N+](=O)[O-])c2)o1	45.1*	·
CC(=O)Nc1ccc(Nc2nc(-c3ccc(N4CCOCC4)nc3)nc3c2ncn3-c2ccsc2)cc1	-5.8	6.5
O=C1CCCN1CCn1cnc2c(NCCN3CCOCC3)nc(N3CCCC3CO)nc21 (stereo unspecified)	10.8	8.7
CCN(CC)C(=O)C1CCCN(c2cc(C(=O)Nc3ccccc3)ccn2)C1 (stereo unspecified)	-2.2	5.7
COc1ccc2c(c1)C[C@@H](C(=O)Nc1ccc(-c3cn[nH]c3C)cc1SCCN(C)C)NC2	10.0	0.3
SMILES	ULK1 inh	ASK1 inh
Nc1cc(C2=C3C=C(Br)N=C3C(=O)NCC2)c(O)[nH]1	30.9	16.9
COc1ccc2c(c1)CC(C(=O)Nc1ccc(-c3cn[nH]c3)cc1OCC1CCCCN1C)CO2 (stereo unspecified)	-6.7	10.1
Fc1cc(-c2nc(Nc3cccc(Cn4ccnc4)c3)ncc2F)cc(N2CCOCC2)c1	79.3*	19.8
CC(C)n1cnc2c(NCc3nc4ccccc4[nH]3)nc(N3CCN(Cc4ccc5c(c4)OCO5)CC3)nc21	-11.8	1.9
c1ccc(OCCNc2nc(Nc3ccncc3)nc3nc[nH]c23)cc1	56.7*	2.0
COc1cccc(CNC(=O)c2c(C)nc3ccc(-c4ccc5nc(C)c(C(=O)NCc6cccc(OC)c6)n5c4)cn23)c1	7.6	41.9*
COc1ccc(CC(=O)Nc2ncc3ccc(-c4cn[nH]c4)cc3c2C#N)cc1	5.5	-38.9
N#Cc1cc(-c2ccnc(Nc3ccc(CN4CCCCC4)cc3)n2)cc(N2CCOCC2)c1	70.9*	15.8
Cc1noc(C)c1-c1nc(NC2CC2)c2[nH]cnc2n1	0.5	-4.0
COc1cc(N2CCOCC2)ccc1Nc1cc(Nc2ccccc2C(=O)N(C)C)c(C(F)(F)F)cn1	74.2*	6.6
CCN(CC)C(=O)C1CCCN(c2ncc(C)c(N)n2)C1 (stereo unspecified)	-11.6	0.7
COc1nc(NCCO)nc(-c2ccc(C(=O)NC3CC3)cc2)n1	3.9	-2.9
c1cc(N2CCOCC2)ccc1Nc1nc(NC2CC2)c2ncn(C3CCCCC3)c2n1	7.5	31.8
N/C(=N\OC(=O)NC1CCCCC1)c1ccc(Cn2cc(C(F)(F)F)ccc2=O)cc1	-6.9	·
OCCNc1nc(N2CCN(Cc3ccc4c(c3)OCO4)CC2)nc2c1ncn2C1CCCCC1	-9.8	11.8
FC(F)(F)c1cccc(CNc2ccnc(Nc3ccc(N4CCOCC4)cc3)n2)c1	-3.2	35.9*!
Cc1cc(NCCOc2ccccc2)nc(Nc2cccnc2)n1	-14.7	-7.1
O=C1/C(=C/c2cccs2)CCC/C1=C\c1cccs1	81.7*	·
O=C(Nc1cnn(-c2cccc(C(=O)Oc3cccnc3)c2)c1)Nc1ccccc1Cl	3.8	-7.8
CN(C)c1cccc(Nc2nc3ncnc(NCCc4ccc(O)cc4)c3[nH]2)c1	10.3	-6.6
Cc1cc(NCCO)nc(Nc2cccc(N(C)C)c2)n1	-17.9	6.4
